# A selection: hits, their analogues and other compounds. The true share with any hit is near 2.3%.
# MCL1 BIM primary = MCL1-BIM-BH3 interaction inhibition (human); Q07820; inhibition, % at 10.9 µM; GST-MCL1 / FITC-Bim-BH3 fluorescence polarization; actives 0.68% (n = 320,000);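 active = inhibition above the mean inhibition of all tested compounds plus 3 SD, set per campaign, cut at about 40% in these data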;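 note: higher means more loss of mP so more displacement of Bim peptide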
# Mcl1 Noxa PPI = Mcl-1/Noxa interaction inhibition; Q07820; TR-FRET Mcl-1/Noxa peptide binding, 2 h; inhibition, % at 21.7 µM; actives 1.5% (n = 220,000);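 active = compounds that cut the protein-peptide binding signal by more than 50% relative to plate controls in a single-dose test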;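 note: His-tagged Mcl-1 with rhodamine Noxa BH3 peptide and terbium anti-His antibody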
# GLD-1 RNA inh = GLD-1-TGE RNA interaction inhibition (C. elegans). Q17339. purified GLD-1 + fluorescein TGE RNA, fluorescence polarization. inhibition, % at 5.96 µM. actives 0.44% (n = 320,000). AID 2280;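 active = percent inhibition above a per-plate cutoff, the plate mean of test compounds plus 3 SD, cut at about 30% in these data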
# Target sequence (Q17339 whole entry, looked up): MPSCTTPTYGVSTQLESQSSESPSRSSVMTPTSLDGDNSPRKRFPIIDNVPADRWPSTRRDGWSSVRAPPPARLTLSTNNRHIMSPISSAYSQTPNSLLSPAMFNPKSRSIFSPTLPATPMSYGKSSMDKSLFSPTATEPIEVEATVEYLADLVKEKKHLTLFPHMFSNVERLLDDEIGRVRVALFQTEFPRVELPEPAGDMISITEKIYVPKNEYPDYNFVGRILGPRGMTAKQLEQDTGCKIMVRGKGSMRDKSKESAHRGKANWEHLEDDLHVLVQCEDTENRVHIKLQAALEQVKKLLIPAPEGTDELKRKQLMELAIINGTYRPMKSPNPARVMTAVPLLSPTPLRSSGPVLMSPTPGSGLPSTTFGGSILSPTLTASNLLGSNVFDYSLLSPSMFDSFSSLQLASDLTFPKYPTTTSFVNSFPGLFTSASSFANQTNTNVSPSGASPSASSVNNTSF
# Mcl1 Bid PPI = Mcl-1/Bid interaction inhibition | Q07820 | TR-FRET Mcl-1/Bid-Dy647 peptide binding, 1536-well | actives 0.97% (n = 220,000) | inhibition, % at 21.7 µM;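 active = compounds that cut the binding signal by more than half at the single screening dose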;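 note: His-tagged Mcl-1 with europium anti-His antibody binding Bid BH3 peptide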
# Bim-Mcl-1 = inhibitors of Bim-Mcl-1 interaction, human. actives 0.1% (n = 190,000). inhibition, % at 10 µM. Bead-based flow cytometry, Bim peptide-Mcl-1 binding. Q07820. AID 1009; in the data active = inhibition above about 40%
# Bcl-xL primary = inhibitors of human Bcl-xL; inhibition, % at 10.9 µM; actives 0.7% (n = 320,000); GST-Bcl-xL / FITC-Bim BH3 peptide fluorescence polarization;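 active = inhibition above the mean of all tested compounds plus 3 SD, cutoff set per campaign, cut at about 30% in these data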;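 note: inhibitors lower millipolarization by displacing the labeled peptide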
# Numbers stand for hits; . = inactive; / = not tested or not shown.
SMILES,MCL1 BIM primary,Mcl1 Noxa PPI,GLD-1 RNA inh,Mcl1 Bid PPI,Bim-Mcl-1,Bcl-xL primary
CC1CCCCC1NC(=O)CC1Oc2ccccc2NC1=O (stereo unspecified),.,.,.,52,/,.
O=C(OCC(=O)N1CCCC1=O)C1COc2ccccc2O1 (stereo unspecified),.,58,.,.,.,.
Cc1cnc(C(=O)OCc2nc3ccsc3c(=O)[nH]2)cn1,.,/,.,/,/,30
COc1ccc(C(=O)Nc2cccc(-c3cc4ccccc4oc3=O)c2)cc1[N+](=O)[O-],.,56,.,87,.,.
CC1(C)CC(CC(=O)O)(c2ccccc2)CCO1 (stereo unspecified),.,.,.,66,.,.
CC[C@]1(c2ccccc2OC)ON(c2ccccc2C(F)(F)F)C1=O,.,/,.,/,/,.
CC1(C)Cc2c(ccc3ccccc23)/C(=C/C(=O)N2CCCCC2)N1,.,.,.,.,42,.
C=CCNC(=O)C1=NN(c2c(F)c(F)cc(F)c2F)C(=O)CC1,.,/,.,/,/,.
O=C(CC1SC2=NCCN2C1=O)Nc1ccc(Cl)cc1 (stereo unspecified),.,.,.,.,.,.
Cc1ccc(NC2=C(NC(=O)c3ccccc3)C(=O)c3ccccc3C2=O)cc1Cl,.,86,.,.,.,.
O=S(=O)(NC1CCCCC1)c1ccc(-c2csnn2)s1,.,.,.,.,.,.
CN(C)c1ccc(N/C=C/C(=O)C(C)(C)C)cc1,.,.,.,.,.,31.5
COc1cc(NC(=O)C2=CC(c3cccs3)=NS(=O)(=O)N2C)cc(OC)c1OC,.,/,.,/,/,.
Cc1nn(CCc2nn[nH]n2)c2nc(-c3ccc(C4CCCCC4)cc3)cc(C(F)(F)F)c12,.,.,.,59,.,.
CCCC[n+]1ccc(-c2nc3ccc([N+](=O)[O-])cc3[nH]2)cc1,.,.,.,.,.,.
COC(=O)COc1ccc(/C=C2/NC(=O)N(CC(=O)OC)C2=O)cc1,.,.,.,.,.,.
O=C(Nc1nnc(-c2ccco2)s1)C1CCN(S(=O)(=O)c2ccc(Cl)cc2)CC1,.,/,.,/,.,.
O=[N+]([O-])c1ccc2c(c1)nc(CO)n2Cc1ccccc1,.,/,.,/,/,.
COc1cc2c(cc1OC)-c1cc(NC3CCCCCCC3)nc(=O)n1CC2,.,.,.,100,.,.
COc1cccc(NC(=O)C(=O)N/N=C/c2cc(C)n(-c3ccc(Cl)c(Cl)c3)c2C)c1,.,.,.,93,.,.
COc1ccc(N2CCN(C(CNS(=O)(=O)c3ccc4c(c3)OCCO4)c3ccco3)CC2)cc1 (stereo unspecified),.,.,.,.,52,.
CS(=O)(=O)c1ccccc1C(=O)Nc1cc2c(cc1C(=O)O)OCCCO2,.,/,.,/,/,.
NS(=O)(=O)c1ccc(S(=O)(=O)NCCc2ccccc2)cc1,.,.,.,.,.,.
COc1ccc2[nH]c(=O)c(CNC3CCCCC3)cc2c1,.,.,.,70,.,.
CCN(CC)c1ccc(NC(=O)CN2CCN(CC(=O)Nc3ccccc3F)CC2)cc1,.,55.0,.,.,.,.
SMILES,MCL1 BIM primary,Mcl1 Noxa PPI,GLD-1 RNA inh,Mcl1 Bid PPI,Bim-Mcl-1,Bcl-xL primary
Cc1oc2c(CN3CCCC3)c(O)ccc2c(=O)c1-c1ccccc1,.,.,.,.,.,.
COc1cc2ccccc2cc1C(=O)N(CCN(C)C)c1nc2c(F)cc(F)cc2s1,.,/,.,/,/,.
CCc1nnc(NS(=O)(=O)c2ccc(NC(=S)NC(=O)/C=C/c3ccccc3)cc2)s1,.,58,.,.,.,.
O=C(Cn1cccc1C(=O)c1ccccc1)NCCN1CCCCCC1,.,.,.,.,.,.
Cc1ccc(-c2n[nH]c(=S)n2/N=C/C=C/c2ccccc2[N+](=O)[O-])cc1,.,.,.,.,.,.
Cc1cccc(C(=O)Nc2ccnc(-c3ccncc3)n2)c1,.,.,.,.,.,.
Cc1ccc(/C=C2/Sc3ccc(C(=O)N4CCN(C)CC4)cc3NC2=O)cc1,.,/,.,/,/,37
